Measured values taken from PubChem BioAssay AID488975 (Johns Hopkins Ion Channel Center, 2010).
Screen size: about 310,000 compounds; about 2,600 (0.84%) were called active.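 How the source made its calls: active means B-score over 3 SD under the library average, and starting fluorescence ratio not unusually high; inactive means the rest.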 The full list was thinned out, with actives kept by preference.

target: High affinity choline transporter 1 (Homo sapiens) (UniProt Q9GZV3); experiment: inhibits the human high affinity choline transporter (AID 488975); conditions: CHT-expressing cells, membrane potential dye, choline response, at 10 µM; hits give low values;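 on B-score: choline stimulus applied at its EC90 after an EC20 pre-addition; B-score computed on integrated fluorescence ratio after choline addition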
Sequence (Q9GZV3 whole entry, looked up): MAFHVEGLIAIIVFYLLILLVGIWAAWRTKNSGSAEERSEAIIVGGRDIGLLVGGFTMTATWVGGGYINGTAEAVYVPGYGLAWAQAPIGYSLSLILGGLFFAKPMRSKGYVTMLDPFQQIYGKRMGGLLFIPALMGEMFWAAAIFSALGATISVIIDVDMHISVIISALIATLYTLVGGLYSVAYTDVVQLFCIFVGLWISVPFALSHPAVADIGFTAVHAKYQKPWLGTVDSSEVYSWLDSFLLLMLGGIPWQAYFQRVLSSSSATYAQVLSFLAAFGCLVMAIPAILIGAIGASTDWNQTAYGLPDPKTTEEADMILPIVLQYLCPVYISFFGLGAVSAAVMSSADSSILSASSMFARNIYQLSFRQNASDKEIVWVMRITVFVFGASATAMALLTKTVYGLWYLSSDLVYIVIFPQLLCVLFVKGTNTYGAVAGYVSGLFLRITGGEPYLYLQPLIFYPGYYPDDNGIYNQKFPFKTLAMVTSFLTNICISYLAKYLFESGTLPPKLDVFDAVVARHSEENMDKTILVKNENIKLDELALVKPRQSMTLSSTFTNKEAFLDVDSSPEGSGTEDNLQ

B-score, inactive:
COc1cc(NC(=O)CSC(=S)N2CCCC2)c(OC)cc1Cl, O=C(NCCCn1ccnc1)c1ccccc1F, O=C(NC1CCCCC1)c1ccc2c(=O)n(CC3CCCO3)c(=O)[nH]c2c1 (stereo not drawn), O=C(Nc1ccccc1-c1nc2ccccc2[nH]c1=O)c1cccs1, COc1ccc(/C=C(\C#N)C(=O)NCCCn2ccnc2)cc1, COc1cccc(N2CC(NC(=O)c3ccc4ccccc4c3)CC2=O)c1 (stereo not drawn), Cc1ccc(OCC(=O)OC(C)CN(C)Cc2ccccc2)cc1 (stereo not drawn), O=C(Nc1ncccc1O)c1ccc(S(=O)(=O)N2CCCC2)cc1, O=C(NNC(=O)c1cc(-c2ccccc2Cl)nc2ccccc12)c1csc(N2CCOCC2)n1, CN(C)CCn1c2c(c(SCC(=O)NCc3ccccc3)nc1=O)CCC2, O=C(NCC(c1ccco1)N1CCc2ccccc21)c1cccc(F)c1 (stereo not drawn), Cc1ccc(C(=O)CSc2ccccc2C(=O)O)cc1, CCOC(=O)c1cc2occc2n1CC(=O)N1CCN(C(=O)c2ccco2)CC1, O=C(Cc1c[nH]c2ccccc12)OCCOC(=O)Cc1c[nH]c2ccccc12, CCN(CC)CCn1cnc2c1c(=O)[nH]c(=O)n2Cc1ccccc1, CCOC(=O)N1CCN(S(=O)(=O)c2ccc(OC)cc2)CC1, COc1ccc(S(=O)(=O)N2CCCCC2)cc1NC(=O)C1CC(=O)N(c2ccc3c(c2)OCCO3)C1 (stereo not drawn), CC(C)OC(=O)Cn1nc(C(F)(F)F)c2c1CCCC2, Cc1sc2nc(CSCC(=O)NC3CCCCC3)[nH]c(=O)c2c1C, COc1ccc(/C=C2\SC(=O)N(CCC(=O)NC3CCS(=O)(=O)C3)C2=O)cc1 (stereo not drawn), CNC(=O)c1ccc2nc(NC(C)=O)sc2c1, O=C(/C=C\c1cn(-c2ccccc2)nc1-c1cccs1)N1CCOCC1, COc1ccc(C(=O)NCC2CCCN2S(=O)(=O)c2cccs2)cc1OC (stereo not drawn), CCN(CC(=O)Nc1cc(Cl)ccc1C)C(=O)CSCc1ccc(C)cc1, CN1C(=O)/C(=C/c2ccc(C(=O)NC3CCCC3)cc2)Oc2ccccc21, CC(C)Oc1ccc(CCC(=O)NNC(=S)NCc2ccccc2)cc1, COc1ccc(NS(=O)(=O)c2ccc(C)c(C(=O)NCC(c3cccs3)N3CCOCC3)c2)cc1 (stereo not drawn), CC(=O)Nc1ccc(C(=O)Nc2cccc(S(=O)(=O)NC3=NCCC3)c2)cc1, NC1=NC(c2ccc([N+](=O)[O-])cc2)N(c2ccc(F)cc2)C(N)=N1 (stereo not drawn), CCCCCCCNC(=O)C1(CC2CC(c3cccc(Br)c3)=NO2)CCN(C(=O)c2cc(OCC)c(OCC)c(OCC)c2)CC1 (stereo not drawn), Cc1sc2ncnc(N3CCC(C(=O)NNC(=O)c4ccc(F)cc4)CC3)c2c1C, CCOC(=O)c1c(C)oc2cc(Sc3ccccc3)c(O)c(O)c12, Cc1ccc(-c2nn(-c3ccccc3)cc2/C=C/C(=O)Nc2cccc(S(N)(=O)=O)c2)cc1, COc1ccc(C2=NOC(Cn3nc(C(=O)NCc4ccc5c(c4)OCO5)cc3-c3ccccc3)C2)cc1 (stereo not drawn), C=CCOc1cccc(C2C(C(=O)c3ccc(C)o3)=C(O)C(=O)N2CCCn2ccnc2)c1 (stereo not drawn), CC1CC(C)CN(S(=O)(=O)c2ccc(C(=O)NN3CCOCC3)cc2)C1 (stereo not drawn), CN(C(=O)c1cc2c(=O)n3ccccc3nc2s1)C1CCCCC1, FC(F)(F)c1ccc2c3n(nc2c1)CCN=C3c1ccc(Cl)cc1, CN(c1ccccc1)S(=O)(=O)c1ccc(Cl)c(C(=O)OCC(=O)NCc2ccco2)c1, CCCc1cc(=O)[nH]c(SCC(=O)c2c(N)n(CC(C)C)c(=O)n(C)c2=O)n1, Cc1nn(C)c(C)c1NS(=O)(=O)c1ccc(OC(F)(F)F)cc1, CN(CCO)c1ccc(/C=N/Nc2nncc3ccccc23)cc1, CC(OC(=O)CCCOc1ccccc1)C(=O)Nc1ccc(Cl)cn1 (stereo not drawn), Cn1c(=N)n(CC(O)c2cccs2)c2ccccc21 (stereo not drawn), O=C(O)Cc1ccc(NCc2ccccc2Cl)cc1, O=C(CNC(=O)c1ccccc1Br)NCCSc1ccc(Br)cc1, NC(=O)c1ccsc1NC(=O)COC(=O)Cc1n[nH]c(=O)c2ccccc12, CC(Oc1cccc(Cl)c1)C(=O)Nc1ccc(S(=O)(=O)Nc2ncccn2)cc1 (stereo not drawn), O=C(Nc1ccccc1)c1ccco1, COc1cc(C2C(C(=O)c3cccs3)=C(O)C(=O)N2CCN2CCOCC2)ccc1OCCC(C)C (stereo not drawn), Cc1ccn2c(=O)c(NC(=O)c3cccc4ccccc34)c(C)nc2c1, COc1ccc(C2=NN(C(=O)CSc3nc(=O)n4ccc(C)cc4n3)C(c3ccc(C)cc3)C2)cc1 (stereo not drawn), COc1ccc(CCNC(=O)C(=O)NCC2OCCN2S(=O)(=O)c2cccs2)cc1OC (stereo not drawn), O=C(NCc1ccccn1)Nc1ccc(Cl)cc1, CC(C)Cn1c(CN(Cc2ccccc2)Cc2ccccc2)nc2c1c(=O)n(C)c(=O)n2C, CCOC(=O)c1cnc2nc(SCc3ccccc3Cl)[nH]n2c1=O, O=C(NNC(=S)NCc1ccco1)C(c1ccccc1)c1ccccc1, C=CCn1cnc2scc(-c3ccccc3)c2c1=O, CCCCN(C1CCS(=O)(=O)C1)S(=O)(=O)c1ccc(C(C)C)cc1 (stereo not drawn), O=C(c1cc(-c2ccco2)nc2ccccc12)N(Cc1nnc(-c2ccc(Cl)cc2)o1)C1CC1, O=C(O)c1ccccc1C(=O)Nc1ccccc1[N+](=O)[O-], Cc1ccc2nc(Nc3ccccc3O)nc(-c3ccccc3)c2c1, COc1ccc2oc(C(=O)N(CC(C)C)C3CCS(=O)(=O)C3)c(C)c2c1 (stereo not drawn), Cc1ccc([N+](=O)[O-])cc1S(=O)(=O)N1CCCN(C)CC1, COc1ccc(Cl)cc1CSc1ncn[nH]1, O=C(NCc1ccc(Cl)cc1)C(=O)NCC1CCCN1S(=O)(=O)c1cccs1 (stereo not drawn), COc1ccccc1C(=O)Nc1ccccc1C(=O)Nc1ccccc1, C=CCNC(=O)C1CC2c3ccccc3C1c1ccccc12 (stereo not drawn), CC1=NNC(=O)C1Cc1c(Cl)cccc1Cl (stereo not drawn), CCc1nccn1S(=O)(=O)c1cccc([N+](=O)[O-])c1, Cc1ccc(-c2cc(=O)[nH]c(NCc3ccccc3)n2)cc1, CC1(C)CC(=O)c2ccc(O)cc2O1, Cn1c(=N)n(CC(O)c2ccccc2)c2ccccc21 (stereo not drawn), O=C(NCCCN1CCCC1=O)c1ccc(S(=O)(=O)Nc2ccccc2)cc1, CS(=O)(=O)N(CC(=O)N1CCN(c2cccc(Cl)c2)CC1)c1ccccc1, O=S(=O)(c1cccc(-c2nnc3n2CCCCC3)c1)N1CCOCC1, Cc1cc(/C=C2/C(=N)N3C(=NC2=O)SN=C3S(C)(=O)=O)c(C)n1-c1ccccc1

B-score, active:
CC(=O)N1CCN(S(=O)(=O)c2cccc(C(=O)NC3CCC(C)CC3)c2)CC1 (stereo not drawn) -4.99, CCOc1ccccc1Nc1ccc2nonc2c1[N+](=O)[O-] -6.62, CCc1ccc2c(c1)C1(NN=C(c3ccccc3)S1)C(=O)N2 (stereo not drawn) -6.53, Oc1c(Cl)cc(Cl)c(Cl)c1Cc1c(O)c(Cl)cc(Cl)c1Cl -6.87, COc1ccc(S(=O)(=O)N2CCN(C(=O)NC3CCCCC3)CC2)cc1 -6.98, COC(=O)C(C(=O)Nc1cccc(Cl)c1C)C1CCCC1 (stereo not drawn) -5.46, CCOc1ccc(/C=C2\SC(=S)N(NC(=O)c3ccncc3)C2=O)cc1OC -5.15, O=C(Nc1ccccc1C(=O)NCCCn1ccnc1)c1ccc(Cl)cc1Cl -5.25, O=C(O)c1ccc(N/N=C/c2cn(-c3ccccc3)nc2-c2cccs2)cc1 -5.81, CC(C)(C)NC(=O)NC(=O)CN1CCC(Cc2ccccc2)CC1 -7.19, Cn1c2ccccc2c(=O)c2c(O)cccc21 -5.96, CCC(C)c1ccc(NC(=S)NCc2ccccn2)cc1 (stereo not drawn) -9.17, COc1cccc(-c2nn(-c3ccccc3)cc2/C=C(\C#N)C(=O)NCCCn2ccnc2)c1 -6.63, O=C(O)CC1=C(Nc2ccccc2)C(=O)N(c2ccccc2)C1c1ccc(Cl)cc1 (stereo not drawn) -9.58, COc1ccc(C(=O)NC(=S)NNC(=O)CCc2ccccc2)cc1 -5.23, CC(NC(=O)c1ccc(N2CCNCC2)c([N+](=O)[O-])c1)C12CC3CC(CC(C3)C1)C2 (stereo not drawn) -5.65, CCCCCn1c(=O)[nH]c2cc(C(=O)NCCCN3CCCCC3C)ccc2c1=O (stereo not drawn) -6.4, CCc1cc2c(N3CCN(c4nnc(CC)s4)CC3)ncnc2s1 -7.24, O=C(Nc1ccn(Cc2ccccc2)n1)c1n[nH]c([N+](=O)[O-])c1Cl -5.17, Cc1oc2c(F)c(F)c(F)c(F)c2c1S(=O)(=O)Nc1cccc(C(F)(F)F)c1 -5.14, CN(CCC#N)c1ncnc2scc(-c3ccccc3)c12 -6.05
